Measured values published in the supplement of paper PMC11732987, “Enantioselective OTUD7B fragment discovery through chemoproteomics screening and high-throughput optimisation” (Communications Chemistry, 2025).

Assays:
Assay in all cases: log2 ratio of Biotin-Ahx-Ub-VS probe labelling (compound/DMSO); higher = less target engagement, active = hit call of the paper (q ≤ 0.05, log2 ratio ≤ -1)
Details in all cases: treatment time: 3 h
[1] = compound: CCC1N(CCc2sccc12)C(=O)CCl
Summary of the method: (§1)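 Compound at 50 or 200 µM, or DMSO, was applied for 3 h in triplicate to HEK293T lysate (495 µg per sample, Tris/CHAPS/IGEPAL buffer with protease inhibitors), after which Biotin-Ahx-Ub-VS was added at 0.5 µM final for 1 h. The labelled DUBs were pulled down with NeutrAvidin, digested with LysC and trypsin, and run by diaPASEF LC-MS/MS. Ratios are averaged base-two logs of compound over DMSO from median-normalised label-free quantities by unpaired t-test, counting only proteins with at least 2 unique peptides.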

[2] = compound: CN1c2ccccc2C(CS1(=O)=O)NC(=O)CCl
Summary of the method: as §1

[3] = compound: Cl.ClCC(=O)N1CCc2ncncc2C1
Summary of the method: as §1

[4] = compound: Cl.Cn1ncc2C(CCCc12)NC(=O)CCl
Summary of the method: as §1

[5] = compound: ClCC(=O)NC1CCOc2ccccc12
Summary of the method: as §1

[6] = compound: ClCC(=O)NC1CCCc2ccccc12
Summary of the method: (§2)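 The values are mean compound-versus-vehicle ratios derived by unpaired t-test. For 3 h, triplicate HEK293T lysate samples (495 µg each) were treated with compound at a series of concentrations or with vehicle, after which Biotin-Ahx-Ub-VS was added to 0.5 µM final for 1 h. Labelled deubiquitinases were enriched with NeutrAvidin, digested with LysC and trypsin, and analysed by diaPASEF LC-MS/MS. Ratios are log2 values from global-median-normalised Spectronaut label-free quantities, using proteins with two or more unique peptides.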

[7] = compound: ClCC(=O)N[C@@H]1CCCc2ccccc12
Summary of the method: as §2

[8] = compound: ClCC(=O)N[C@H]1CCCc2ccccc12
Summary of the method: as §2

[9] = compound: CCC1N(CCc2cc(OC)c(Cl)cc12)C(=O)CCl
Summary of the method: as §1

[10] = compound: CCCC1N(CCc2cc(OC)c(OC)cc12)C(=O)CCl
Summary of the method: as §1

Measured: log2 ratio of Biotin-Ahx-Ub-VS probe labelling

USP28 (UniProt Q96RU2)
UniProt Q96RU2, sequence (Q96RU2 whole entry): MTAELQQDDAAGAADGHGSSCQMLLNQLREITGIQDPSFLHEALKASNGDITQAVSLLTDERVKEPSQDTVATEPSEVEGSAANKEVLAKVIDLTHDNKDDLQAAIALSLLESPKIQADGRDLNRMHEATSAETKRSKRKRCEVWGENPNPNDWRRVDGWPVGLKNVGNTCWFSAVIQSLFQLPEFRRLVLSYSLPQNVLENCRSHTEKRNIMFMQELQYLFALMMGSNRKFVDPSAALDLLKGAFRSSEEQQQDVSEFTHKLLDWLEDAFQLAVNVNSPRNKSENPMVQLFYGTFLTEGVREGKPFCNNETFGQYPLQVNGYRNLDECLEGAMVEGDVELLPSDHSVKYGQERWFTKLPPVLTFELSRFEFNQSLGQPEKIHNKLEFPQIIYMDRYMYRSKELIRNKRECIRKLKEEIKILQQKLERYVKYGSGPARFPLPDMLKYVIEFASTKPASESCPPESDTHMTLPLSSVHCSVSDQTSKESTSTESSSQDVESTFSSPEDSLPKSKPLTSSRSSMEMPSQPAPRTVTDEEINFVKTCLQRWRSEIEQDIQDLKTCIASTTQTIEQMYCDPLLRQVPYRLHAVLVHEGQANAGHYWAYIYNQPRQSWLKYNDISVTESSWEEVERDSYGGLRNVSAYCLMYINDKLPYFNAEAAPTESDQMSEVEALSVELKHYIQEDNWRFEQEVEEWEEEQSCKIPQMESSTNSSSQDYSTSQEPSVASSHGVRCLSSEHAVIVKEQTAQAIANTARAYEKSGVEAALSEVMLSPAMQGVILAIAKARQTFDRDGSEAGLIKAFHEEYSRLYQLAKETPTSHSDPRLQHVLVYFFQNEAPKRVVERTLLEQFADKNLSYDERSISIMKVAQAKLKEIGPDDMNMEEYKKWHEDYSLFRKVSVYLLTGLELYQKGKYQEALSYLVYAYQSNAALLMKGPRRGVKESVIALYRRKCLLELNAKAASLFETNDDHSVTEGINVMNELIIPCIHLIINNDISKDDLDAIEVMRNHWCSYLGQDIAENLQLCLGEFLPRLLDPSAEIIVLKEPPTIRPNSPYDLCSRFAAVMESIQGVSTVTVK
inactive: [1]; compound concentration: 50uM -0.105 | [1]; compound concentration: 200uM -0.495 | [2]; compound concentration: 50uM -0.127 | [2]; compound concentration: 200uM -0.556 | [3]; compound concentration: 50uM -0.0823 | [3]; compound concentration: 200uM -0.643 | [4]; compound concentration: 50uM 0.00687 | [4]; compound concentration: 200uM -0.349 | [5]; compound concentration: 50uM 0.0277 | [5]; compound concentration: 200uM -0.467 | [6]; compound concentration: 0.78uM -0.115 | [6]; compound concentration: 1.56uM 0.0493 | [6]; compound concentration: 3.13uM -0.068 | [6]; compound concentration: 6.25uM -0.0775 | [6]; compound concentration: 12.5uM -0.136 | [6]; compound concentration: 25uM -0.188 | [6]; compound concentration: 50uM -0.185 | [6]; compound concentration: 100uM -0.427 | [6]; compound concentration: 200uM -0.751 | [7]; compound concentration: 0.78uM -0.289 | [7]; compound concentration: 1.56uM -0.168 | [7]; compound concentration: 3.13uM -0.114 | [7]; compound concentration: 6.25uM -0.181 | [7]; compound concentration: 12.5uM -0.122 | [7]; compound concentration: 25uM -0.154 | [7]; compound concentration: 50uM -0.239 | [7]; compound concentration: 100uM -0.221 | [7]; compound concentration: 200uM -0.426 | [8]; compound concentration: 0.78uM -0.0897 | [8]; compound concentration: 1.56uM -0.144 | [8]; compound concentration: 3.13uM -0.065 | [8]; compound concentration: 6.25uM 0.0299 | [8]; compound concentration: 12.5uM -0.143 | [8]; compound concentration: 25uM -0.24 | [8]; compound concentration: 50uM -0.318 | [8]; compound concentration: 100uM -0.618 | [8]; compound concentration: 200uM -0.996 | [9]; compound concentration: 50uM -0.146 | [9]; compound concentration: 200uM -0.945 | [10]; compound concentration: 50uM -0.218 | [10]; compound concentration: 200uM -0.719

USP39 (UniProt Q53GS9)
UniProt Q53GS9, sequence (Q53GS9 whole entry): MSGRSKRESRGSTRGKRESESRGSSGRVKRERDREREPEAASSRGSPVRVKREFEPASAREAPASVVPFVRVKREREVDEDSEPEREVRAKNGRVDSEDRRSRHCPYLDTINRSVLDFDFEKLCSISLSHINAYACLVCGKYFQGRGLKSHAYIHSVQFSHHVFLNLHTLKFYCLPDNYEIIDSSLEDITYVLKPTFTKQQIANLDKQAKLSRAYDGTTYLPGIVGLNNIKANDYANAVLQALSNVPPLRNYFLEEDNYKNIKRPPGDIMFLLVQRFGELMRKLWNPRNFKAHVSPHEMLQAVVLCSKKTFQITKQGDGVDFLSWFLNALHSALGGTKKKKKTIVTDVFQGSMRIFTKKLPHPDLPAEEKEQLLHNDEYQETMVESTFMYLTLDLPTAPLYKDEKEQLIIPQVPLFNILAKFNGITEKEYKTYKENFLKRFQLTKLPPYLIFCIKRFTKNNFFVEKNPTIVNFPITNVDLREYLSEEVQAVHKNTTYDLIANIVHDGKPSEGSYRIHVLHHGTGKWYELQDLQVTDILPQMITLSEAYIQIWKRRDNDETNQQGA
inactive: [1]; compound concentration: 50uM 0.0546 | [1]; compound concentration: 200uM -0.102 | [2]; compound concentration: 50uM -0.157 | [2]; compound concentration: 200uM -0.0618 | [3]; compound concentration: 50uM 0.0365 | [3]; compound concentration: 200uM -0.18 | [4]; compound concentration: 50uM 0.0136 | [4]; compound concentration: 200uM -0.0545 | [5]; compound concentration: 50uM 0.225 | [5]; compound concentration: 200uM -0.157 | [6]; compound concentration: 0.78uM -0.0849 | [6]; compound concentration: 1.56uM 0.00415 | [6]; compound concentration: 3.13uM -0.107 | [6]; compound concentration: 6.25uM -0.121 | [6]; compound concentration: 12.5uM -0.133 | [6]; compound concentration: 25uM -0.219 | [6]; compound concentration: 50uM -0.32 | [6]; compound concentration: 100uM -0.0966 | [6]; compound concentration: 200uM -0.188 | [7]; compound concentration: 0.78uM -0.138 | [7]; compound concentration: 1.56uM -0.0134 | [7]; compound concentration: 3.13uM 0.0533 | [7]; compound concentration: 6.25uM -0.0819 | [7]; compound concentration: 12.5uM -0.132 | [7]; compound concentration: 25uM -0.181 | [7]; compound concentration: 50uM -0.277 | [7]; compound concentration: 100uM -0.108 | [7]; compound concentration: 200uM -0.208 | [8]; compound concentration: 0.78uM 0.0296 | [8]; compound concentration: 1.56uM -0.22 | [8]; compound concentration: 3.13uM -0.0221 | [8]; compound concentration: 6.25uM -0.000844 | [8]; compound concentration: 12.5uM -0.0179 | [8]; compound concentration: 25uM -0.167 | [8]; compound concentration: 50uM -0.0419 | [8]; compound concentration: 100uM -0.206 | [8]; compound concentration: 200uM -0.187 | [9]; compound concentration: 50uM 0.209 | [9]; compound concentration: 200uM 0.0808 | [10]; compound concentration: 50uM -0.0814 | [10]; compound concentration: 200uM -0.0567

OTUB1 (UniProt Q96FW1)
UniProt Q96FW1, sequence (Q96FW1 whole entry): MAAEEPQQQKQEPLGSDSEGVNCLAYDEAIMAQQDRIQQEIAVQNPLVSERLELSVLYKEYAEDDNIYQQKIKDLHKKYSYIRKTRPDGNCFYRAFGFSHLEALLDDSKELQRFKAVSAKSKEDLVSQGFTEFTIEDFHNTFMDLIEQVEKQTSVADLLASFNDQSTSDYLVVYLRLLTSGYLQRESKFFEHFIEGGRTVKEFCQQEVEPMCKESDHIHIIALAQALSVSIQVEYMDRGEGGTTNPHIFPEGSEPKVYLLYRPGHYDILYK
inactive: [1]; compound concentration: 50uM -0.117 | [1]; compound concentration: 200uM -0.154 | [2]; compound concentration: 50uM -0.275 | [2]; compound concentration: 200uM -0.196 | [3]; compound concentration: 50uM -0.211 | [3]; compound concentration: 200uM -0.426 | [4]; compound concentration: 50uM 0.106 | [4]; compound concentration: 200uM -0.247 | [5]; compound concentration: 50uM -0.281 | [5]; compound concentration: 200uM -0.037 | [6]; compound concentration: 0.78uM -0.196 | [6]; compound concentration: 1.56uM -0.0742 | [6]; compound concentration: 3.13uM -0.226 | [6]; compound concentration: 6.25uM -0.309 | [6]; compound concentration: 12.5uM -0.314 | [6]; compound concentration: 25uM -0.147 | [6]; compound concentration: 50uM -0.404 | [6]; compound concentration: 100uM -0.172 | [6]; compound concentration: 200uM -0.492 | [7]; compound concentration: 0.78uM 0.0648 | [7]; compound concentration: 1.56uM -0.00906 | [7]; compound concentration: 3.13uM -0.216 | [7]; compound concentration: 6.25uM -0.197 | [7]; compound concentration: 12.5uM -0.122 | [7]; compound concentration: 25uM -0.199 | [7]; compound concentration: 50uM -0.236 | [7]; compound concentration: 100uM -0.0374 | [7]; compound concentration: 200uM -0.142 | [8]; compound concentration: 0.78uM -0.244 | [8]; compound concentration: 1.56uM -0.103 | [8]; compound concentration: 3.13uM -0.28 | [8]; compound concentration: 6.25uM -0.301 | [8]; compound concentration: 12.5uM -0.188 | [8]; compound concentration: 25uM -0.119 | [8]; compound concentration: 50uM -0.16 | [8]; compound concentration: 100uM -0.00187 | [8]; compound concentration: 200uM -0.123 | [9]; compound concentration: 50uM 0.198 | [9]; compound concentration: 200uM -0.422 | [10]; compound concentration: 50uM -0.107 | [10]; compound concentration: 200uM -0.0707
